According to the supplement of paper PMC4840960:
Structures can show the parent of a compound that is named as a salt. ± gives the standard deviation of the averaged measurements.

Columns and labels:
[1] = tested on: E18 rat cortical neuron-glia co-culture; experiment: fiber score / MBP score (myelination specific beyond OL differentiation) (ratio); higher = more myelination-specific MBP alignment; details: treatment time: 8 days (DIV5-DIV13)
Method in brief: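 Reported values are fiber score (continuous MBP fiber length per Olig2+ nucleus) divided by MBP score (thresholded MBP area × intensity per Olig2+ nucleus). They come from primary E18 rat cortical co-cultures treated with library compounds at 1 or 5 µM in myelination medium from DIV5 to DIV13, then fixed in 4 % paraformaldehyde, immunostained for MBP and Olig2 with DAPI, and analysed over four 10X fields per well in duplicate wells.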

[2] = tested on: E18 rat cortical neuron-glia co-culture; experiment: myelination (MBP fiber length per Olig2+ nucleus), % of 1 µM DAPT response (DMSO = 0) (% of DAPT); higher = more myelination, active = 50 or more; details: treatment time: 8 days (DIV5-DIV13)
Method in brief: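 Rat cortical co-cultures from E18 tissue were dissociated with papain and plated at 20,000 cells/well on 96-well plates coated with poly-d-lysine/laminin. From DIV5 to DIV13, library compounds were added at 1 or 5 µM in myelination medium. After fixation in 4 % paraformaldehyde, cultures were immunostained for MBP and Olig2 and counterstained with DAPI, and four 10X fields were analysed in each of duplicate wells. The myelination value is the length of continuous straight MBP fibers per Olig2+ nucleus, normalised so that 0.1 % DMSO is 0 and a 1 µM positive control is 100.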

Compound | fiber score / MBP score ([1]; 1 µM) | fiber score / MBP score ([1]; 5 µM) | myelination ([2]; 1 µM) | myelination ([2]; 5 µM)
O=C(O)c1cc(-c2ccc(F)cc2F)ccc1O [Diflunisal] | 0.772 | 1.08 | -4.48 (inactive) | 6.86 (inactive)
CC[C@@H]1C(=O)OC[C@@H]1Cc1cncn1C [Pilocarpine] | 0.814 | 0.782 | -24.8 (inactive) | -11.2 (inactive)
CCOc1ccc2ccccc2c1C(=O)N[C@@H]1C(=O)N2[C@@H]1SC(C)(C)[C@@H]2C(=O)O [Nafcillin] | 1.25 | 0.777 | 4.05 (inactive) | -9.33 (inactive)
CC(C)Cc1ccc(C(C)C(=O)O)cc1 (configuration not stated) [Ibuprofen] | 0.67 | 0.833 | -7.57 (inactive) | -2.85 (inactive)
C[C@]12CCC(=O)C=C1CC[C@@H]1[C@@H]2[C@@H](O)C[C@@]2(C)[C@H]1CC[C@]2(O)C(=O)COC(=O)CCC(=O)O [Cortisol succinate] | 0.943 | 1.41 | 0.996 (inactive) | 17.9 (inactive)
CC(C)NCC(O)COc1cccc2[nH]ccc12 (configuration not stated) [Pindolol] | 1.07 | 0.955 | -3.4 (inactive) | -3.46 (inactive)
O=C(O)c1cc(/N=N/c2ccc(S(=O)(=O)Nc3ccccn3)cc2)ccc1O [Sulfasalazine] | 0.823 | 1.17 | -11.7 (inactive) | 1.71 (inactive)
COc1ccc([C@@H]2Sc3ccccc3N(CCN(C)C)C(=O)[C@@H]2OC(C)=O)cc1 [Diltiazem] | 0.782 | 0.558 | -10.1 (inactive) | -20.8 (inactive)
CN(C)CCCN1c2ccccc2CCc2ccc(Cl)cc21 [Clomipramine] | 1.05 | 0.899 | -10.8 (inactive) | -23 (inactive)
C#C[C@]1(O)CC[C@H]2[C@@H]3CCC4=CC(=O)CC[C@@H]4[C@H]3CC[C@@]21CC [Levonorgestrel] | 0.998 | 1.12 | -13.4 (inactive) | 0.485 (inactive)
C[C@]12C=CC(=O)C=C1CC[C@@H]1[C@@H]2[C@@H](O)C[C@@]2(C)[C@H]1CC[C@]2(O)C(=O)CO [Prednisolone] | 0.693 | 0.923 | -6.4 (inactive) | 0.38 (inactive)
CC[C@H]1OC(=O)[C@H](C)[C@@H](O[C@H]2C[C@@](C)(OC)[C@@H](O)[C@H](C)O2)[C@H](C)[C@@H](O[C@@H]2O[C@H](C)C[C@H](N(C)C)[C@H]2O)[C@](C)(O)C[C@@H](C)CN(C)[C@H](C)[C@@H](O)[C@]1(C)O [Azithromycin] | 0.707 | 0.488 | -7.57 (inactive) | -11.8 (inactive)
Cc1cn([C@H]2C[C@H](N=[N+]=[N-])[C@@H](CO)O2)c(=O)[nH]c1=O [Zidovudine] | 0.929 | 0.666 | 11.9 (inactive) | -21.5 (inactive)
CCOC(=O)CCC(=O)O[C@H]1[C@H](O[C@@H]2[C@@H](C)[C@H](O[C@H]3C[C@@](C)(OC)[C@@H](O)[C@H](C)O3)[C@@H](C)C(=O)O[C@H](CC)[C@@](C)(O)[C@H](O)[C@@H](C)C(=O)[C@H](C)C[C@@]2(C)O)O[C@H](C)C[C@@H]1N(C)C [Erythromycin Ethylsuccinate] | 0.639 | 0.642 | -18 (inactive) | -16.3 (inactive)
Oc1ncnc2[nH]ncc12 [Allopurinol] | 1.01 | 0.903 | 6.93 (inactive) | -0.27 (inactive)
CC(C)NCC(O)c1ccc(O)c(O)c1 (configuration not stated) [Isoproterenol] | 0.965 | 0.931 | 13.7 (inactive) | 10.5 (inactive)
NC(=O)c1cccnc1 [Niacinamide] | 0.96 | 0.901 | -7.93 (inactive) | -4.86 (inactive)
COc1cc(NC(C)CCCN)c2ncccc2c1 (configuration not stated) [Primaquine] | 0.815 | 0.985 | -0.112 (inactive) | 11.1 (inactive)
CN1CCC[C@H]1c1cccnc1 [Nicotine] | 0.761 | 1.06 | -10.1 (inactive) | 2.28 (inactive)
NCC(=O)CCC(=O)O [Aminolevulinic Acid] | 1.11 | 1.44 | 0.461 (inactive) | 39.4 (inactive)
COCCCC/C(=N\OCCN)c1ccc(C(F)(F)F)cc1 [Fluvoxamine] | 1.03 | 0.487 | -0.231 (inactive) | -9.1 (inactive)
C[C@@H](c1ncncc1F)[C@](O)(Cn1cncn1)c1ccc(F)cc1F [Voriconazole] | 0.693 | 0.824 | -40.5 (inactive) | -29.3 (inactive)
OCCN(CCO)c1nc(N2CCCCC2)c2nc(N(CCO)CCO)nc(N3CCCCC3)c2n1 [Dipyridamole] | 1.01 | 0.523 | 3.14 (inactive) | -17.3 (inactive)
OC[C@H]1O[C@@H](Oc2cc(O)cc(/C=C/c3ccc(O)cc3)c2)[C@H](O)[C@@H](O)[C@@H]1O [Polydatin] | 0.578 | 0.769 | -20.3 (inactive) | -3.53 (inactive)

Compound | fiber score / MBP score ([1]; 1 µM) | fiber score / MBP score ([1]; 5 µM) | myelination ([2]; 1 µM) | myelination ([2]; 5 µM)
CN(C)[C@@H]1C(O)=C(C(N)=O)C(=O)[C@@]2(O)C(O)=C3C(=O)c4c(O)cccc4C[C@H]3C[C@@H]12 [Sancycline] | 0.961 | 0.714 | -12.5 (inactive) | -15 (inactive)
O=c1[nH]c(=O)n(C2CCCO2)cc1F (configuration not stated) [Tegafur] | 0.967 | 0.729 | -11.7 (inactive) | 34.5 (inactive)
CC12CC3CC(C)(C1)CC(N)(C3)C2 [Memantine] | 1.07 ± 0.024 | 0.838 ± 0.13 | 12.9 (inactive) | -7.18 (inactive)
CC(N)C12CC3CC(CC(C3)C1)C2 (configuration not stated) [Rimantadine] | 0.962 | 0.737 | 28.7 (inactive) | 62.2
CN[C@@H]1[C@H](O)[C@H](NC)[C@H]2O[C@@]3(O)C(=O)C[C@@H](C)O[C@H]3O[C@@H]2[C@H]1O [Spectinomycin] | 0.923 | 1.03 | -3.04 (inactive) | -4.31 (inactive)
O=c1[nH]cnc2c1ncn2[C@H]1CC[C@@H](CO)O1 [2',3'-Dideoxyinosine] | 1.07 | 0.869 | -2.19 (inactive) | -10.5 (inactive)
OCCN1C[C@H](O)[C@@H](O)[C@H](O)[C@H]1CO [Miglitol] | 0.881 | 0.788 | -7.81 (inactive) | -16.8 (inactive)
COCCCOc1ccnc(C[S+]([O-])c2nc3ccccc3[nH]2)c1C (configuration not stated) [Rabeprazole] | 0.82 | 0.912 | -11.1 (inactive) | 10.6 (inactive)
CC(C)C[C@H](NC(=O)[C@@H](COC(C)(C)C)NC(=O)[C@H](Cc1ccc(O)cc1)NC(=O)[C@H](CO)NC(=O)[C@H](Cc1c[nH]c2ccccc12)NC(=O)[C@H](Cc1cnc[nH]1)NC(=O)[C@@H]1CCC(=O)N1)C(=O)N[C@@H](CCCNC(=N)N)C(=O)N1CCC[C@H]1C(=O)NNC(N)=O [Goserelin] | 0.788 | 0.867 | -8.02 (inactive) | -4.2 (inactive)
CC(C)(C)NCC(O)c1cc(O)cc(O)c1 (configuration not stated) [Terbutaline] | 0.31 | 0.251 | -15.9 (inactive) | -16.6 (inactive)
CC(C)(C)NCC(O)c1ccc(O)c(CO)c1 (configuration not stated) [Albuterol] | 0.654 | 0.789 | -29.6 (inactive) | -17.3 (inactive)
CCC[C@@H]1C[C@@H](C(=O)N[C@@H]([C@H]2O[C@H](SC)[C@H](O)[C@@H](O)[C@H]2O)[C@@H](C)O)N(C)C1 [Lincomycin] | 0.754 | 0.914 | -22.9 (inactive) | 7.24 (inactive)
C[C@H]1c2cccc(O)c2C(=O)C2=C(O)[C@]3(O)C(=O)C(C(N)=O)=C(O)[C@@H](N(C)C)[C@@H]3[C@@H](O)[C@@H]21 [Doxycycline] | 0.798 | 0.815 | -18.2 (inactive) | -0.977 (inactive)
O=C(O)Cc1ccccc1Nc1c(Cl)cccc1Cl [Diclofenac] | 0.824 | 0.883 | -25.4 (inactive) | -15.6 (inactive)
COc1ccc(CC(C)NCC(O)c2ccc(O)c(NC=O)c2)cc1 (configuration not stated) [Formoterol] | 0.702 | 0.726 | -12.6 (inactive) | -14.5 (inactive)
O=c1n(CCCN2CCN(c3cccc(Cl)c3)CC2)nc2ccccn12 [Trazodone] | 0.819 | 0.5 | -42.9 (inactive) | -62.2 (inactive)
N=C(N)N [Guanidine] | 0.765 | 0.71 | -7.42 (inactive) | -8.57 (inactive)
Cc1ccc(NC(=O)c2ccc(CN3CCN(C)CC3)cc2)cc1Nc1nccc(-c2cccnc2)n1 [Imatinib mesylate] | 0.424 | 0.773 | -5.16 (inactive) | 37.1 (inactive)
c1ccc2c(CC3=NCCN3)cccc2c1 [Naphazoline] | 1.1 | 1.06 | 13.7 (inactive) | 14 (inactive)
CC1(C)O[C@@H]2C[C@H]3[C@@H]4CCC5=CC(=O)C=C[C@]5(C)[C@@]4(F)[C@@H](O)C[C@]3(C)[C@]2(C(=O)CO)O1 [Triamcinolone Acetonide] | 1.37 | 1.32 | 5.47 (inactive) | 19.3 (inactive)
C#C[C@]1(O)CC[C@H]2[C@@H]3CCC4=Cc5oncc5C[C@]4(C)[C@H]3CC[C@@]21C [Danazol] | 0.577 | 0.557 | -20.4 (inactive) | -24.3 (inactive)
S=c1[nH]cnc2nc[nH]c12 [Mercaptopurine] | 0.858 | 0.41 | -32.7 (inactive) | -50.2 (inactive)
CN(C)CCC=C1c2ccccc2COc2ccccc21 [Doxepin] | 0.859 ± 0.061 | 0.732 ± 0.042 | -6.24 (inactive) | -4.42 (inactive)
O=C1c2c(O)cc(O)cc2O[C@H](c2ccc(O)c(O)c2)[C@H]1O [Distylin] | 0.8 | 1.16 | -6.73 (inactive) | 0.864 (inactive)
